Assay results: PubChem BioAssay AID651597 (National Center for Advancing Translational Sciences (NCATS), 2012)
Hit rate of the full screen: of about 1,100 compounds, about 390 (35%) were called active. Roughly 30% stayed inconclusive and do not appear here. Calls come from the whole dose curve; as a rule, active = well fitted inhibition curve with a large enough effect; inconclusive = small, poorly fitted or top-dose-only effect; inactive = flat fitted curve, though single readings scatter. Some of the results follow.

Molecular target: Luciferin 4-monooxygenase (Photinus pyralis) (UniProt P08659)
Experiment: qHTS of Nrf2 Activators: Hit Validation in Secondary FLuc Assay; note: nearly all actives have a fitted effect of over 65% in size
Settings: firefly luciferase inhibition counter-screen, luminescence; series mostly up to 57.5 µM; activity, negative = inhibition: at the top concentration
Method in brief: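 Purified firefly luciferase is tested for inhibition by compounds in the presence of its substrates, ATP and D-luciferin, each at Km. Inhibition marks likely false positives arising from reporter-enzyme stabilization.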
% is set by controls: 0 for no effect and ±100 for the full control effect; potency is the fitted concentration of half-maximal effect.

SMILES | activity, negative = inhibition | Potency
Cc1ccc(N=C/C(C(=O)C(F)(F)F)=C(\O)c2ccco2)cc1Cl | – | 3.01 µM (active)
O=c1cc(-c2ccccc2)oc2ccc(Cl)cc12 | – | 0.849 µM (active)
CNc1ccc(-c2nc(-c3ccco3)no2)cc1[N+](=O)[O-] | – | 0.0849 µM (active)
C=CCc1cccc(C=Nc2cc(Br)ccc2O)c1O | -4.76% (inactive) | –
O=C(C=Cc1ccco1)c1ccc2ccccc2c1 | – | 0.239 µM (active)
c1coc(CSc2ncnc3c2oc2ccccc23)c1 | – | 5.36 µM (active)
COC(=O)c1ccc2nc(-c3ccco3)c(Cc3cccc(Cl)c3)n2c1 | – | 12 µM (active)
Cc1ccc(S(=O)(=O)c2cc3ccccc3oc2=O)cc1 | -1.58% (inactive) | –
Cc1ccc(CNC(=O)c2sccc2-n2cccc2)cc1 | -11.8% (inactive) | –
COc1ccccc1NC(=O)c1nc(S(=O)(=O)Cc2ccccc2)ncc1Cl | – | 2.69 µM (active)
O=C(NC(=S)Nc1ccc(Br)cn1)c1cccs1 | – | 0.19 µM (active)
Cc1ccc(-c2cc(-c3cccc(F)c3)n[nH]2)c(O)c1 | – | 1.2 µM (active)
Cc1cc(=O)oc2c(C(=O)/C=C/c3ccccc3)c(O)ccc12 | 2.7% (inactive) | –
Nc1ccccc1N1C(=O)c2cccc3cccc(c23)C1=O | -18.6% (inactive) | –
O=C(Nc1nccs1)c1cc(-c2ccco2)nc2ccccc12 | – | 6.01 µM (active)
N#Cc1sc2nc(-c3ccccc3)cc(C(F)(F)F)c2c1N | -16.1% (inactive) | –
COc1ccccc1NC(=O)C(=O)Nc1ccccn1 | – | 1.69 µM (active)
Cc1[nH]c2ccccc2c1N=Nc1ccccc1C(=O)O | – | 8.49 µM (active)
O=C1CC(C(=O)Nc2ccc(Cl)c(Cl)c2)S/C(=N\N=C\c2ccco2)N1 (centres undefined) | -21.8% (inactive) | –
O=C(N/N=C\C=C\c1ccco1)c1cc(-c2ccc3ccccc3c2)n[nH]1 | – | 5.36 µM (active)
O=C(NCc1ccco1)c1cc(=O)c2ccccc2o1 | 0.0894% (inactive) | –
Cc1cccn2c(=O)c(C=NCCO)c(NCc3ccco3)nc12 | -5.84% (inactive) | –
CC(C)N1C/C(=C/c2cccnc2)C(=O)/C(=C/c2cccnc2)C1 | -1.87% (inactive) | –

SMILES | activity, negative = inhibition | Potency
COc1ccc([C@H]2Cc3cccc(O)c3C(=O)O2)cc1O | 0.428% (inactive) | –
Cc1noc(C)c1-c1ccc2ncnc(NCC3CCCCN3C)c2c1 (centres undefined) | 8.17% (inactive) | –
Cc1ccc(Cc2c(-c3ccco3)nc3c4ccccc4ccn23)cc1 | – | 0.239 µM (active)
O=c1cc(-c2cccc(Br)c2)oc2cccc(O)c12 | -4.58% (inactive) | –
O=C(Nc1ccccc1[N+](=O)[O-])C1COc2ccccc2O1 (centres undefined) | – | 3.01 µM (active)
COc1cc2c(cc1OC)/C(=C/c1ccc(Cl)cc1)C(=O)OC2 | -15.1% (inactive) | –
CSc1nc(Oc2ccc(Cl)cc2)c2sccc2n1 | 3.01% (inactive) | –
c1coc(-c2ccnc(-n3cccc3)n2)c1 | – | 15.1 µM (active)
COC(=O)c1scc(C)c1NC(=O)c1ccc(Cl)cc1 | 5.2% (inactive) | –
N#Cc1cccn1-c1nccc(-c2cccs2)n1 | – | 12 µM (active)
Cc1ccc(S(=O)(=O)C=CS(=O)(=O)c2ccc(C)cc2)cc1 | – | 0.379 µM (active)
O=C(Nc1nc2ccsc2c(=O)s1)c1ccco1 | – | 10.7 µM (active)
O=C(N/N=C/c1ccsc1)c1ccc2ccccc2n1 | – | 10.7 µM (active)
CCCCC1C(=O)N(c2ccccc2)N(c2ccc(O)cc2)C1=O (centres undefined) | – | 10.7 µM (active)
O=C(COCc1cc(-c2cccs2)on1)Nc1cc(Cl)ccc1O | -0.806% (inactive) | –
COc1cc(OC)c(OC)cc1/C=C1/Cc2ccccc2C1=O | 3.06% (inactive) | –
CC(C)N(C(=O)COC(=O)c1ccccc1C(=O)c1ccc(Cl)c([N+](=O)[O-])c1)C(C)C | 10.7% (inactive) | –
Cc1cc(N/N=C/c2c(O)ccc3ccccc23)nc(-c2ccccc2O)n1 | – | 7.57 µM (active)
Cc1nn2c(-c3ccco3)nnc2c2ccccc12 | – | 16.9 µM (active)
O=C(Oc1ccccc1/C=C\C(=O)c1cc2ccccc2o1)c1ccccc1 | – | 1.07 µM (active)
Clc1cccc(Cc2c(-c3ccccc3)nc3c4ccccc4ccn23)c1 | – | 6.01 µM (active)
O=C(Nc1ccccc1F)c1cc(-c2ccco2)nc2ccccc12 | – | 10.7 µM (active)
CC(=O)Nc1ccc(S(=O)(=O)c2ccnc3cc(Cl)ccc23)cc1 | -10.5% (inactive) | –

SMILES | activity, negative = inhibition | Potency
FC(F)(F)c1nnc2c(Sc3ccccn3)nc3ccccc3n12 | -5.64% (inactive) | –
O=[N+]([O-])c1ccccc1C=NNc1ccccc1 | – | 2.69 µM (active)
CN1CCN(c2sc(S(C)(=O)=O)nc2S(=O)(=O)c2ccc(Cl)cc2)CC1 | -0.708% (inactive) | –
CC1CCc2c(cc(-c3ccccc3)n2-c2ccc(C(=O)NC(C)C)cc2)C1 (centres undefined) | -5.3% (inactive) | –
N#Cc1c(-c2ccccc2)cc(-c2ccccc2)[nH]c1=O | 1.09% (inactive) | –
Cc1sc2ncnc(NCc3ccco3)c2c1C | -16.7% (inactive) | –
CCn1c(NC(=O)c2cccs2)nc2ccccc21 | – | 12 µM (active)
Cc1ncc(N=Nc2ccccc2)c(-c2ccccc2)n1 | -19.4% (inactive) | –
CC(C)(C)c1csc(NC(=O)CCS(=O)(=O)c2ccc(F)cc2)n1 | -18.9% (inactive) | –
Cc1ccc(S(=O)(=O)/N=C(/NNC(=O)c2cccc(Cl)c2)c2ccccc2)cc1 | – | 5.36 µM (active)
CSc1nsc(SC)c1C(=O)Nc1ccc(C)cc1 | -30% (inactive) | –
Fc1cccc(Nc2nc3ccccc3n3cnnc23)c1 | -2.42% (inactive) | –
COc1ccc(N(CCCN2C(=O)c3cccc4cccc(c34)C2=O)C(=O)c2ccncc2)cc1 | -1.09% (inactive) | –
C/C(=N\NC(=S)Nc1cccc(C)c1)c1ccco1 | – | 7.57 µM (active)
CC(C)=NNc1cnnc2ccc([N+](=O)[O-])cc12 | – | 10.7 µM (active)
O=[N+]([O-])c1ccc(Cl)c(/C=N/n2c(-c3ccncc3)n[nH]c2=S)c1 | – | 1.9 µM (active)
COC(=O)c1ccccc1NC(=O)c1cc(-c2ccco2)on1 | -22.9% (inactive) | –
CCn1c(=NC(=O)c2ccco2)sc2cccc(F)c21 | – | 6.01 µM (active)
O=C(/C=C/c1ccco1)NC(=S)Nc1ccccc1N1CCCC1 | -27.1% (inactive) | –
O=c1oc(CCO)cc2ccc(C#Cc3ccsc3)cc12 | – | 2.69 µM (active)
O=C(Nc1cccc([N+](=O)[O-])c1)c1[nH]ncc1Cl | – | 9.53 µM (active)
COc1ccc(O)c(-c2cc(-c3ccc(F)cc3)n[nH]2)c1 | – | 4.78 µM (active)
CC(/C=C/c1ccco1)=N\NC(=O)CNc1ccc2ccccc2c1 | – | 15.1 µM (active)
